Screens from PubChem BioAssay.
A selection: hits, their analogues and other compounds. The true share with any hit is near 8.1%.
KB-3-1 tox – KB-3-1 parental cell cytotoxicity | KB-3-1 viability, CellTiter-Glo ATP luminescence, 72 h | Potency, µM (top dose mostly 46.1 µM), usual class: cytotoxic | 400,000 tested, 1.4% active | AID 1347075; further: nearly all actives have a fitted effect of over 60% in size
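Screening of KB-3-1 cells (DMEM, 10% FBS, phenol-red free) ran from lowest to highest compound concentration; after 72 h at 37 °C viability was read luminescently and curves fitted.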
ELG1 repair inh – ELG1-dependent DNA repair inhibition; HEK293T ELG1-luciferase reporter, luminescence, 16 h; DNA damage induced by 5-fluorouridine; Potency, µM (series often up to 46.1 µM), most hits filed as inhibitors; 330,000 tested, 2.3% active; AID 504467; further: nearly all actives have a fitted effect of over 55% in size
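DMSO vehicle served as the neutral condition. Each well held 2,000 cells given 5-fluorouridine plus compound; after 16 hr at 37 °C/5% CO2, ONE-Glo was added and luciferase measured 30 min later.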
SW480 rereplic – induces DNA re-replication in SW480 colon adenocarcinoma cells. Potency, µM (doses to about 46.1 µM), actives largely listed as activators. SW480 DNA re-replication, Hoechst DNA content imaging, 48 h. 340,000 tested, 1.8% active. AID 624297; further: nearly all actives have a fitted effect of over 55% in size
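DNA re-replication was detected as more nuclei of elevated Hoechst intensity after 48 hr exposure to compound (23 nL pinned per well of 250 cells).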
MCF10A rereplic – inducers of DNA re-replication in MCF 10A breast cells; 350,000 tested, 2.9% active; MCF 10A DNA re-replication, Hoechst nuclear intensity, 48 h; Potency, µM (highest dose often 46.1 µM), usual class: activators; further: nearly all actives have a fitted effect of over 50% in size
KB-V1 MDR tox – kills drug-selected multidrug resistant KB-V1 cells; Potency, µM (highest dose often 46.1 µM), actives largely listed as cytotoxic; AID 1347076; 400,000 tested, 3.4% active; KB-V1 MDR cells viability, CellTiter-Glo, 72 h; further: nearly all actives have a fitted effect of over 60% in size
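In this primary screen, KB-V1 cells overexpressing P-gp are incubated with library compounds (lowest to highest concentration) for 72 h at 37 degrees C before a luminescent ATP viability read.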
Each line names hits and unclear results; the compound was inactive in the other large screens; ! = repeats disagree. The call rests on the fitted dose curve; in most records, active means well fitted curve in the direction sought with a large enough effect; inconclusive means small, poorly fitted or top-dose-only effect, or another doubt; inactive means no such curve, though single readings can be large; an effect the other way counts as inactive or inconclusive.

COc1ccc(CCNC(=S)Nc2cc(C)cc(C)c2)cc1	KB-V1 MDR tox 18.4µM
Fc1ccc(-n2cc(-c3ccccc3)c3c(N4CCOCC4)ncnc32)cc1	ELG1 repair inh 20.6µM, MCF10A rereplic inconclusive, KB-V1 MDR tox inconclusive
Cc1cc(-c2nc3ccccc3o2)c2ccccc2n1	KB-V1 MDR tox 13µM
O=C1NC(=O)C2(CCc3ccccc32)N1 (stereo unspecified)	none
CC(C)(C)C(=O)NC(=S)NNC(=O)c1sc2ccccc2c1Cl	KB-3-1 tox 9.2µM, ELG1 repair inh inconclusive, SW480 rereplic inconclusive, MCF10A rereplic 12µM, KB-V1 MDR tox 10µM
CCS(=O)(=O)N1CC(=O)N(c2ccc(Cl)cc2)C(C)(C(=O)NC2CCCCCC2)C1 (stereo unspecified)	none (no result: ELG1 repair inh, SW480 rereplic, MCF10A rereplic)
CC(C)(Cc1ccc(O)cc1)NC(=O)CC(=O)N/N=C/c1ccc(Cl)cc1	KB-3-1 tox inconclusive, SW480 rereplic inconclusive, MCF10A rereplic 13µM
COc1cccc(C(=O)NCCS(=O)(=O)N2CCCCC2)c1	none
CNc1nc(Oc2ccc3sc(C)nc3c2)c2sccc2n1	KB-V1 MDR tox inconclusive (no result: ELG1 repair inh, SW480 rereplic, MCF10A rereplic)
Cc1ccc(NC(=O)CN2C(=O)S/C(=C/c3ccc(O)c([N+](=O)[O-])c3)C2=O)cc1C	none
CN(C)S(=O)(=O)Oc1cccc(C(=O)Nc2ccc(Cl)cc2)c1	KB-3-1 tox 9.2µM, ELG1 repair inh inconclusive, MCF10A rereplic inconclusive
C=CCNc1nc(NCc2ccccc2)c(C#N)c2c1CN(C)CC2	KB-3-1 tox inconclusive, MCF10A rereplic inconclusive, KB-V1 MDR tox inconclusive
CC(=O)N1c2ccc(S(=O)(=O)N3CCC(C(=O)N4CCN(c5ccc(Cl)cc5)CC4)CC3)cc2CC1C (stereo unspecified)	none
COc1ccc(N2CC(O)=C(c3nc4ccccc4s3)C2=N)cc1	none
Cc1ccccc1OCc1nc2ccccc2c(=O)n1N	ELG1 repair inh inconclusive
O=[N+]([O-])c1cc(Cl)cc(/C=N/NC(=S)Nc2ccc(S(=O)(=O)N3CCOCC3)cc2)c1O	KB-3-1 tox inconclusive, ELG1 repair inh 13µM, SW480 rereplic inconclusive
O=C(Nc1ccc(Cc2ccncc2)cc1)c1ccc(Cl)c([N+](=O)[O-])c1	KB-3-1 tox inconclusive, ELG1 repair inh inconclusive, MCF10A rereplic inconclusive, KB-V1 MDR tox inconclusive
Cc1ccc(Cl)cc1NC(=O)c1cc2ccccc2cc1O	KB-3-1 tox 9.2µM, SW480 rereplic inconclusive, MCF10A rereplic 7.31µM, KB-V1 MDR tox inconclusive
CC(C)(C)c1ccc2c(c1)OC(C(=O)N/N=C\c1ccncc1)CO2 (stereo unspecified)	KB-3-1 tox inconclusive, ELG1 repair inh 15µM, KB-V1 MDR tox inconclusive
COc1ccc(-c2nc3ccccn3c2NCc2ccc3c(c2)OCO3)cc1	ELG1 repair inh inconclusive, MCF10A rereplic inconclusive, KB-V1 MDR tox inconclusive
COc1cccc(CCc2ccccc2OCC(CN(C)C)OC(=O)CCC(=O)O)c1 (stereo unspecified)	SW480 rereplic 30µM (no result: ELG1 repair inh)
C=CCn1cnc2c(c1=O)c1nc3ccccc3nc1n2/N=C/c1cccc(OC)c1	ELG1 repair inh 21µM
CCN(CC)C(=O)Cn1cc(C(=O)C(=O)NCCCN2CCOCC2)c2ccccc21	none
CCOC(=O)c1cccc2c1-c1ccccc1/C2=N/O	ELG1 repair inh inconclusive
Cc1ccc(NC(=O)CNc2ccc(Cl)c(Cl)c2)cc1S(=O)(=O)N(C)C	KB-3-1 tox inconclusive, KB-V1 MDR tox 20.6µM (no result: SW480 rereplic)
CCOC(=O)c1cnc2c(Cl)cc(Cl)cc2c1Nc1cc(C(=O)O)ccc1C	KB-3-1 tox inconclusive (no result: ELG1 repair inh, SW480 rereplic, MCF10A rereplic)
Nc1cc(=O)[nH]c(SCc2csc(-c3ccccc3)n2)n1	KB-3-1 tox inconclusive, ELG1 repair inh inconclusive, MCF10A rereplic inconclusive, KB-V1 MDR tox 16µM
CN(C)CCCNc1oc(/C=C/c2ccccc2)nc1C#N	ELG1 repair inh inconclusive
CCCC(=O)Nc1nc2ccc(NC(=O)c3ccccc3F)cc2s1	KB-3-1 tox 2.1µM, SW480 rereplic 8.2µM, MCF10A rereplic 6.5µM, KB-V1 MDR tox 1.8µM
O=C(c1cnc(N2CCN(c3ncccn3)CC2)c2ccccc12)N1CCN(c2ccccn2)CC1	ELG1 repair inh inconclusive, MCF10A rereplic inconclusive, KB-V1 MDR tox 20.6µM
CCOC(=O)C1CCN(C(=O)COC(=O)c2ccc3[nH]c4c(c3c2)CCCC4)CC1	ELG1 repair inh inconclusive, MCF10A rereplic inconclusive
CCCSc1ccc(-c2nn(-c3ccccc3)cc2/C=C(/C#N)C(=O)N2CCOCC2)cc1	KB-3-1 tox inconclusive, ELG1 repair inh inconclusive, KB-V1 MDR tox 23.1µM
O=C(NN1C(=O)/C(=C\c2cccnc2)SC1=S)C(c1ccccc1)c1ccccc1	MCF10A rereplic 14.6µM
O=C(NC1CCN(Cc2ccccc2)CC1)C12CC3CC(CC(C3)C1)C2	KB-V1 MDR tox 26µM
CCc1noc(C)c1C(=O)Nc1nc(-c2ccc(Cl)cc2Cl)cs1	KB-3-1 tox inconclusive, ELG1 repair inh inconclusive, MCF10A rereplic 16µM, KB-V1 MDR tox inconclusive
Cn1c(=O)c2nc(NCc3ccccc3)cnc2n(C)c1=O	KB-V1 MDR tox 18.4µM
COc1ccc(NC(=O)/C(N=Nc2ccc(Cl)c(S(=O)(=O)Nc3ccc(Cl)cc3)c2)=C(\C)O)cc1	none
O=S1(=O)c2ccc(Br)cc2N2CCC[C@@H]2CN1Cc1ccccc1	KB-3-1 tox inconclusive, ELG1 repair inh inconclusive, SW480 rereplic 2.9µM, MCF10A rereplic inconclusive
COCc1cc(=O)[nH]c(Nc2nc(C)c3ccccc3n2)n1	KB-3-1 tox inconclusive, SW480 rereplic inconclusive, MCF10A rereplic inconclusive, KB-V1 MDR tox 20.6µM
CCS(=O)(=O)c1ccc(O)c(NC(=O)Nc2ccccc2)c1	none
Cc1ccc(-n2c(C)cc(C(=O)COc3c(CO)cc(F)cc3CO)c2C)cc1C	ELG1 repair inh inconclusive, MCF10A rereplic inconclusive, KB-V1 MDR tox 7.3µM
COc1ccc(CCNC(=O)C2CCCN2C(=O)Nc2cccc(OC)c2)cc1 (stereo unspecified)	none
COC(=O)c1c(NC(=O)CCS(=O)(=O)c2ccccc2)sc2c1CCN(C)C2	SW480 rereplic inconclusive, MCF10A rereplic inconclusive (no result: KB-3-1 tox, KB-V1 MDR tox)
CC(=O)c1ccc(N2C(=O)[C@@H]3[C@H](C2=O)[C@H]2c4ccccc4C=NN2[C@@H]3C(C)=O)cc1	none
CC(C)(C)OC(=O)NCCCC[C@H](NC(=O)c1nc[nH]c1C(=O)NCc1ccccc1)C(=O)OC(C)(C)C	KB-3-1 tox inconclusive, ELG1 repair inh inconclusive, MCF10A rereplic inconclusive
COc1ccc(/C=N/NC(=O)c2[nH]nc3c2CCc2ccccc2-3)cc1OC	KB-3-1 tox inconclusive, SW480 rereplic inconclusive, MCF10A rereplic 5.2µM
COc1ccc(CCNC(=O)Nc2ccc3c(c2)c(=O)n(C)n3Cc2ccc(F)cc2)cc1OC	none (no result: ELG1 repair inh, SW480 rereplic, MCF10A rereplic)
O=C1c2cc(S(=O)(=O)N(CCO)CCO)ccc2-c2ccc(S(=O)(=O)N(CCO)CCO)cc21	none (no result: ELG1 repair inh)
C[C@@H](NC(=O)c1nc[nH]c1C(=O)NCCCCCNC(=O)OC(C)(C)C)c1ccccc1	ELG1 repair inh inconclusive, KB-V1 MDR tox inconclusive
